# According to PubChem BioAssay (NCI):
# Several values for one entry are separate records, joined by “and”; a condition that tells them apart may be missing. Equal values may be shown once. Compounds without any hit were thinned out: in the full panel of roughly 83,000, 20% have a hit.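 Plates (96-well) were seeded with cells, treated with compound at one concentration, and incubated for 48 hours before percent growth was determined.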 A number with no mark means an inactive call. Activity calls are given as the source filed them.
# System: CAKI-1 renal
# Assay: NCI-60 one-dose screen, 48 h (100 = growth as untreated, 0 = no growth, -100 = all killed)
# Conditions: 0.005 µM
# Description: Growth inhibition of the CAKI-1 human tumor cell line is measured as a screen for anti-cancer activity. Cells are grown in 96 well plates and exposed to the test compound for 48 hours. Compounds are tested at a single concentration, which is 10^-5 M for most compounds. The reported endpoint is percent growth (GI% or GIPRCNT), where numbers from 0 - 100% represent growth inhibition, and numbers from -100% - 0 represent cell death. For example, a value of 40 represents 60% growth inhibition. A value of 0 means no net growth occurred over the course of the experiment. A value of -40 indicates 40% of cells at the beginning of the experiment died by the end of the experiment. A value of -100 means all cells are dead at the end of the experiment.
# NCI-60 Human Tumor Cell Lines Screen was performed using the standard one-dose NCI protocol, which is described in more detail at https://dtp.cancer.gov/discovery_development/nci-60/default.htm.
# Compounds with GIPRCNT values below 10 were considered active. Activity score was based on GIPRCNT using the following formula: […]
# Score is 0 for GIPRCNT values of 100 or above, 50 for GIPRCNT values of 0, and 100 for GIPRCNT values of -100.
row,SMILES,growth [%]
1,CN(C)CCNc1ncc(F)c(-c2cnc3cc(-c4cnn(C)c4)ccn23)n1,99.5

# Same assay, conditions: 10 µM unless noted
row,SMILES,growth
1,Cc1ccc(C(=O)c2ccc(CC(=O)N=Nc3c(O)[nH]c4ccc(OC(F)(F)F)cc34)n2C)cc1,91.1%
2,COc1cc(/C=C/C(=O)c2ccc(NC(=O)CSc3nnc(-c4cc(-c5ccccc5)nc5ccccc45)n3-c3ccccc3)cc2)cc(OC)c1OC,72.4%
3,Clc1cccc(Nc2ncnc3ccc(-c4cncc(-n5cnnn5)c4)cc23)c1,24.3%
4,O=C(N/N=C/c1ccc(O)cc1O)c1cccc(Nc2ccnc(C(F)(F)F)c2)c1,40.3%
5,N#CSc1c[nH]c2ccc(/C=C/C(=O)/C=C(/C=C/c3ccc4[nH]cc(SC#N)c4c3)OB(F)F)cc12,-71.5% (active)
6,COc1ccc(Nc2nn3c(SCC(=O)c4ccc(C)cc4)nnc3s2)cc1,75.2%
7,CC(=O)c1c(C)nc(SCC(=O)Nc2ccc(Cl)cc2)n1-c1ccc(Cl)cc1,81.7%
8,Cc1cc(N2CCCCC2)nc(NCc2cc(Nc3ccnc4cc(Cl)ccc34)ccc2F)n1,19.1%
9,CCOC(=O)c1cc2c(n1Cc1cc(OC)cc(OC)c1Br)-c1nc(NC(C)=O)sc1CCC2,67.3%
10,Cc1ccc2[nH]c(=S)[nH]c(=O)c2c1,89.7%
11,CN(Cc1ccccc1)c1nc(Cl)c(C2CC(c3ccc(F)cc3)=NN2C=O)s1 (stereo not given),83.8%
12,COc1cc(CO)cc2cc3ccccc3nc12,93.6%
13,CC1(Cc2ccccc2)CC2=C(C(=O)O1)C(c1ccccc1)NC(=O)N2 (stereo not given),95%
14,CNC(=O)c1cc(Oc2ccc3nc(NC(=O)Nc4ccc(C(F)(F)F)cc4)sc3c2)ccn1,92%
15,COC(=O)c1nc(-c2ccccc2)oc1S(=O)(=O)N(C)CCO,54.7%
16,Nc1nc(N)c2c(n1)NC(c1ccc(Cl)cc1)CC(c1cccc(Nc3ccncc3)c1)=N2 (stereo not given),73.7%
17,O=C(CN1C(=O)S/C(=C\C(Cl)=C\c2ccccc2)C1=O)NCCCn1ccnc1,50.5%
18,Cc1cc2nc(C(Cl)Cl)nc(-c3ccc(Cl)cc3)n2n1,-38% (active)
19,CCOC(=O)c1c(-c2ccc(OC)cc2)c(C#N)c2c(C#N)c(N)nn2c1N,39.8%

row,SMILES,growth
1,CN1CCN(c2ccc(Nc3ncc(C(N)=O)c(NCCCNC(=O)C4CCC4)n3)cc2)CC1,35.1%
2,ON=C1CCCCCCCC1,105% and 99.8%
3,O=C1Nc2ccccc2/C1=C/c1cccn1CCCCCn1c2ccccc2c(=O)c2ccccc21,65.9%
4,Cc1nc2cccc(NCCCCC(=O)NO)c2c(=O)n1-c1ccccc1,55.6%
5,Clc1ccc(CNc2ccc3nc(CCC4CCCCC4)[nH]c3c2)cc1,50.4%
6,Nc1nc(Nc2cccnc2)sc1C(=O)c1ccccc1F,-3.89% (active)
7,O=C(Nc1ncc(Cc2cccc(C(F)(F)F)c2)s1)c1ccc(-n2cnnn2)cc1,30.1%
8,O=C1/C(=C/c2ccccc2[N+](=O)[O-])Cc2ccccc21,-10.6% (active) and -9.61% (active)
9,COc1ccc(-c2nnc3n(C)c(=O)c4ccccc4n23)cc1O,35.2%
10,COC(=O)/C=C1/SC(N2N=C(c3cccs3)CC2c2ccc(F)cc2)=NC1=O (stereo not given),77%
11,COc1ccc(NC(=O)Nc2ccccc2CNc2nc(Nc3ccc(OCCN4CCCC4)cc3)ncc2Cl)cc1,-79.1% (active)
12,COc1c(F)cc(-n2c(C(=O)N3CC(F)C3)cc3cccnc32)cc1F,86.3%
13,Nc1ncc(-c2ccc3ncnc(N4CCc5ccc(Cl)cc54)c3c2)cc1C(F)(F)F,-9.77% (active)
14,O=C1CCCCN1CCCCC#Cc1cccc(C#Cc2cccnc2)c1,84.4%
15,CCCCSc1ccc2nc(-c3ccc(OCCCN=C(N)N)cc3)cn2c1,62.3%
16,O=C(NCc1cccnc1)/C(=C\c1ccc(Br)cc1)S(=O)(=O)c1ccccc1,-2.88% (active)
17,O=C(c1ccc(Nc2nccc(NCCCNc3ccnc4cc(Cl)ccc34)n2)cc1)N1CCCCC1,89.9%
18,CC1(C)C(N)=Nc2cc(OCCCN3Cc4ccc(OCCc5cn(CC(=O)N6CCC(CCN7CCCC7)CC6)nn5)cc4C3)c(OCC3CC3)cc21,91.2%
19,CCOc1nc(-c2ccccc2)cc2c(O)c(C(=O)N/N=C/c3ccc(N(C)C)cc3)[nH]c(=O)c12,108%

# Same assay, conditions: 30 µM
row,SMILES,growth [%]
1,CN(C)CCNc1ncc(F)c(-c2cnc3cc(-c4cnn(C)c4)ccn23)n1,15.5
